Compound activity as filed in PubChem BioAssay.
Shown are actives, neighbours in structure and some others; about 1.1% of the full set was active somewhere.
LAP4 TOR yeast: modulators of TOR pathway LAP4-GFP in S. cerevisiae; GFP response vs DMSO, % at 10 µM; AID 2023; S. cerevisiae LAP4-GFP multiplex, flow cytometry GFP, 3 h; median GFP as percent of DMSO wells; 320,000 compounds, 0.34% hits;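 active = GFP response vs DMSO above a set limit, about the screen mean plus 3 SD, cut at about 150% in these data; inconclusive = under 70 cell events counted for the yeast strain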
RPL19A-GFP yeast: modulators of TOR pathway RPL19A-GFP in S. cerevisiae. S. cerevisiae RPL19A-GFP strain, flow cytometry, 3 h; stronger effect = lower value. percent response vs DMSO, % at 10 µM. 330,000 compounds, 0.3% hits;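 active = percent response vs DMSO below 50%; inconclusive = fewer than 70 events counted for the yeast strain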;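 note: median channel GFP fluorescence of the barcoded RPL19A-GFP strain; ratio of sample median GFP to plate DMSO average so 100% = DMSO; lower means less RPL19A-GFP as with rapamycin TOR inhibition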
AGP1-GFP MLPCN: alters AGP1-GFP fluorescence in TOR pathway yeast screen. S. cerevisiae AGP1-GFP multiplex flow cytometry, 3 h; GFP as percent of DMSO wells. GFP response vs DMSO, % at 10 µM. 320,000 compounds, 0.02% hits. AID 2066;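 active = GFP response relative to DMSO above a set limit, near screen average plus 3 SD, cut at about 150% in these data; inconclusive = fewer than 70 cells counted for the yeast strain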;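 note: median GFP channel fluorescence of the gated AGP1 strain per well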
VLA-4 inh: inhibition in a human VLA-4 binding assay; P13612; VLA-4 expressing cells, ligand binding flow cytometry; inhibition, % (about 7 µM as worked out from the volumes in the protocol); 330,000 compounds, 0.2% hits; AID 2557; in the data active = inhibition above about 50%
Target sequence (P13612 whole entry, looked up): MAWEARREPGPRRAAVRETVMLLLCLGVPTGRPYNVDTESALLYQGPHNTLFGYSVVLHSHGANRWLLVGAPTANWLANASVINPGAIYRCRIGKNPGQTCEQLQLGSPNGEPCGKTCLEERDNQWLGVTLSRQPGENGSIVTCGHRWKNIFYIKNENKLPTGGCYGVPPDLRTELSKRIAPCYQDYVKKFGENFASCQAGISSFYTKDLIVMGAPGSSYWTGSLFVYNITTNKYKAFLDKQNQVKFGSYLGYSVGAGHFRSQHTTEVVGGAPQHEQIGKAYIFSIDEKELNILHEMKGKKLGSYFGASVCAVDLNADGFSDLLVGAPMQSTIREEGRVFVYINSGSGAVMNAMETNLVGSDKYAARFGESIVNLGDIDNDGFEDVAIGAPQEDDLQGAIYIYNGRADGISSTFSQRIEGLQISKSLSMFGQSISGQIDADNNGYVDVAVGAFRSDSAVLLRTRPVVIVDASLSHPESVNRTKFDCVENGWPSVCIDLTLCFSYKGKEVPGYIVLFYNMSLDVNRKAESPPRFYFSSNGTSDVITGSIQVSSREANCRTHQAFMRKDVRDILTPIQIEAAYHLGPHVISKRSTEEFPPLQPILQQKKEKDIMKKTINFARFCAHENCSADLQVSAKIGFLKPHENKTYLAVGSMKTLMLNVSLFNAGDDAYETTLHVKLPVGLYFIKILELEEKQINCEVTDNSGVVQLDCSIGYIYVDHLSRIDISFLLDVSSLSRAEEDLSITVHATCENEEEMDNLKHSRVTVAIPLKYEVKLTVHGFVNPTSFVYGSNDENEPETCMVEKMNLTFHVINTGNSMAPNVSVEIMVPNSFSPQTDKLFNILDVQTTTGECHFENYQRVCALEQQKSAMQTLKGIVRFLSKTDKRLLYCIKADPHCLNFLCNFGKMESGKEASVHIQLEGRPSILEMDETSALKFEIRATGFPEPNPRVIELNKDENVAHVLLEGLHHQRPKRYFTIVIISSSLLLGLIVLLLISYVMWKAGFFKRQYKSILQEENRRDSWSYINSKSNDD
MEP2-GFP yeast: alters MEP2-GFP fluorescence in TOR pathway yeast screen; S. cerevisiae MEP2-GFP strain, flow cytometry GFP, 3 h; 100% = DMSO control level; GFP response vs DMSO, % at 10 µM; 330,000 compounds, 0.51% hits; AID 2016;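 active = GFP response versus DMSO above a set limit, roughly screen mean plus 3 SD, cut at about 180% in these data; inconclusive = fewer than 70 cells counted for a yeast strain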;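 note: median GFP fluorescence of the barcode-gated MEP2-GFP cells per well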
CIT2 TOR yeast: yeast TOR pathway CIT2-GFP modulation | S. cerevisiae CIT2-GFP strain, flow cytometry, 3 h; 100 means same as DMSO wells | GFP response vs DMSO, % at 10 µM | 320,000 compounds, 0.065% hits | AID 2029;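 active = GFP response relative to DMSO above a set limit, near the screen mean plus 3 SD, cut at about 150% in these data; inconclusive = Fewer than 70 cells measured for a yeast strain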;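 note: ratio of well median GFP fluorescence to mean of DMSO wells on the plate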
Starred values were filed as active, the others as inactive; [ ] = another dose, or the depositor's remark.

Results for CCOC(=O)Nc1c2ccccc2nc2ccccc12 ?
LAP4 TOR yeast: 89; RPL19A-GFP yeast: 75; AGP1-GFP MLPCN: 13; VLA-4 inh: 34; MEP2-GFP yeast: 207*[may fluoresce violet]; CIT2 TOR yeast: inconclusive

Results for O=C1c2c(O)cc(O)cc2O[C@H](c2ccc(O)c(O)c2)[C@H]1O ?
LAP4 TOR yeast: 113; RPL19A-GFP yeast: 102; AGP1-GFP MLPCN: 103; VLA-4 inh: 6; MEP2-GFP yeast: 97; CIT2 TOR yeast: 95

How did C[C@H]1O[C@@H](n2cc(F)c(=O)[nH]c2=O)[C@H](O)[C@@H]1O do in these assays?
LAP4 TOR yeast: inconclusive; RPL19A-GFP yeast: 41*[may fluoresce violet]; AGP1-GFP MLPCN: inconclusive; VLA-4 inh: -18; MEP2-GFP yeast: inconclusive; CIT2 TOR yeast: inconclusive

Results for COc1ccccc1/C=N\Nc1ccccc1[N+](=O)[O-] ?
RPL19A-GFP yeast: 39*[may fluoresce violet]; VLA-4 inh: -7; MEP2-GFP yeast: 299*[may fluoresce violet]

How did O=P(Cc1ccccc1O)(c1ccccc1)c1ccccc1 do in these assays?
LAP4 TOR yeast: 84; RPL19A-GFP yeast: 54; AGP1-GFP MLPCN: inconclusive; VLA-4 inh: 0; MEP2-GFP yeast: 208*[may fluoresce violet]; CIT2 TOR yeast: inconclusive

Results for CS(=O)(=O)N1CCN(c2nnc(-c3ccccc3)c3ccccc23)CC1 ?
LAP4 TOR yeast: 89; RPL19A-GFP yeast: 57; AGP1-GFP MLPCN: inconclusive; VLA-4 inh: 7; MEP2-GFP yeast: 230*[may fluoresce violet]; CIT2 TOR yeast: inconclusive

How did CC(C)NC(=O)COc1ccc(S(=O)(=O)N(C)Cc2ccccc2)cc1 do in these assays?
LAP4 TOR yeast: 92; RPL19A-GFP yeast: 71; AGP1-GFP MLPCN: 18; VLA-4 inh: -6; MEP2-GFP yeast: 408*[may fluoresce violet]; CIT2 TOR yeast: inconclusive

How did Cc1noc(/C=C/c2cccnc2)c1[N+](=O)[O-] do in these assays?
LAP4 TOR yeast: 161*; RPL19A-GFP yeast: 87; AGP1-GFP MLPCN: 84; VLA-4 inh: 42; MEP2-GFP yeast: 92; CIT2 TOR yeast: 90

What do the screens show for `COc1ccc(Nc2nc(N3CCN(S(=O)(=O)N(C)C)CC3)nc3ccccc23)cc1`?
LAP4 TOR yeast: 103; RPL19A-GFP yeast: 100; AGP1-GFP MLPCN: 103; VLA-4 inh: -28; MEP2-GFP yeast: 99; CIT2 TOR yeast: 102

How did CCN(CC(F)(F)C(F)F)S(=O)(=O)c1ccc(NC(=O)OC)cc1 do in these assays?
LAP4 TOR yeast: inconclusive; RPL19A-GFP yeast: 14*[may fluoresce violet]; AGP1-GFP MLPCN: inconclusive; VLA-4 inh: 12; MEP2-GFP yeast: inconclusive; CIT2 TOR yeast: inconclusive

Results for CCOC(=O)c1ccc(N2CCOCC2)c(NS(=O)(=O)c2ccc(F)cc2)c1 ?
LAP4 TOR yeast: 107; RPL19A-GFP yeast: 95; AGP1-GFP MLPCN: 119; VLA-4 inh: -5; MEP2-GFP yeast: 111; CIT2 TOR yeast: 168*[may fluoresce green]

What do the screens show for `COc1ccc(CNCc2c(O)c(Cl)cc3c(C)c(C)c(=O)oc23)c(OC)c1`?
LAP4 TOR yeast: 92; RPL19A-GFP yeast: 91; AGP1-GFP MLPCN: 19; VLA-4 inh: 7; MEP2-GFP yeast: 130; CIT2 TOR yeast: inconclusive

How did Cc1ccc(S(=O)(=O)NC(=O)Nc2c(C)n(C)n(-c3ccccc3)c2=O)cc1 do in these assays?
LAP4 TOR yeast: 99; RPL19A-GFP yeast: 99; AGP1-GFP MLPCN: 105; VLA-4 inh: -3; MEP2-GFP yeast: 107; CIT2 TOR yeast: 101

What do the screens show for `CCOC(=O)Cc1csc(NC(=O)c2ccc(OC)c(OC)c2)n1`?
LAP4 TOR yeast: 105; RPL19A-GFP yeast: 103; VLA-4 inh: 0; MEP2-GFP yeast: 98; CIT2 TOR yeast: 111

What do the screens show for `Cc1ccc(C(=O)c2nocc2C(=O)c2cccs2)cc1`?
LAP4 TOR yeast: 155*; RPL19A-GFP yeast: 98; VLA-4 inh: 7; MEP2-GFP yeast: 100; CIT2 TOR yeast: 89

Results for CN(CC(=O)NCc1ccc2c(c1)OCO2)S(=O)(=O)c1ccc(Cl)cc1 ?
LAP4 TOR yeast: 90; RPL19A-GFP yeast: 91; AGP1-GFP MLPCN: 93; VLA-4 inh: 15; MEP2-GFP yeast: 88; CIT2 TOR yeast: 87

Results for Cc1ccc(S(=O)(=O)/N=C(\c2ccccc2)N(C)S(=O)(=O)c2ccccc2)cc1 ?
LAP4 TOR yeast: 101; RPL19A-GFP yeast: 103; AGP1-GFP MLPCN: 104; VLA-4 inh: 5; MEP2-GFP yeast: 108; CIT2 TOR yeast: 101

How did S=c1[nH]nc(-c2ccco2)n1/N=C/C(Cl)=C/c1ccccc1 do in these assays?
LAP4 TOR yeast: 167*; RPL19A-GFP yeast: 90; AGP1-GFP MLPCN: 89; VLA-4 inh: -18; MEP2-GFP yeast: 111; CIT2 TOR yeast: 94

What do the screens show for `Cc1ccc(C(C)C)c(Oc2cnccn2)c1`?
LAP4 TOR yeast: 89; RPL19A-GFP yeast: 103; AGP1-GFP MLPCN: 96; VLA-4 inh: 5; MEP2-GFP yeast: 105; CIT2 TOR yeast: 101

What do the screens show for `O=C(c1ccc2[nH]c(=O)c(=O)[nH]c2c1)N1CCc2ccccc2C1`?
LAP4 TOR yeast: 87; RPL19A-GFP yeast: 110; AGP1-GFP MLPCN: 94; VLA-4 inh: -12; MEP2-GFP yeast: 109; CIT2 TOR yeast: 102

What do the screens show for `O=C1CN(C(=O)c2ccccc2F)C(c2ccccc2)c2cc(Cl)ccc2N1` (configuration not stated)?
LAP4 TOR yeast: 94; RPL19A-GFP yeast: 99; AGP1-GFP MLPCN: 92; VLA-4 inh: 5; MEP2-GFP yeast: 97; CIT2 TOR yeast: 87

What do the screens show for `CC(C)(C)C(=O)/C=c1\[nH]c(=O)/c(=C\c2ccccc2F)s1`?
LAP4 TOR yeast: 84; RPL19A-GFP yeast: 91; AGP1-GFP MLPCN: 17; VLA-4 inh: -4; MEP2-GFP yeast: 215*[may fluoresce violet]; CIT2 TOR yeast: inconclusive

How did COc1ccc(S(=O)(=O)N2CCN(C(=O)CCSc3ccccc3)CC2)cc1 do in these assays?
LAP4 TOR yeast: 96; RPL19A-GFP yeast: 96; AGP1-GFP MLPCN: 96; VLA-4 inh: -1; MEP2-GFP yeast: 99; CIT2 TOR yeast: 93

How did Cc1ccc(S(=O)(=O)/N=C(/Nc2cccc(C(=O)O)c2)c2ccccc2)cc1 do in these assays?
LAP4 TOR yeast: 93; RPL19A-GFP yeast: 103; AGP1-GFP MLPCN: 99; VLA-4 inh: -8; MEP2-GFP yeast: 106; CIT2 TOR yeast: 99

What do the screens show for `CN(C)c1ccc(NC(=O)CCN2C(=O)c3cccc([N+](=O)[O-])c3C2=O)cc1`?
LAP4 TOR yeast: 102; RPL19A-GFP yeast: 98; AGP1-GFP MLPCN: 99; VLA-4 inh: 4; MEP2-GFP yeast: 102; CIT2 TOR yeast: 98

How did CCc1ccc(C2=NN(c3ccc(S(N)(=O)=O)cc3)C(c3ccc(F)cc3)C2)cc1 (configuration not stated) do in these assays?
LAP4 TOR yeast: 94; RPL19A-GFP yeast: 63; VLA-4 inh: -4; MEP2-GFP yeast: 202*[may fluoresce violet]; CIT2 TOR yeast: inconclusive

How did Oc1c(Cl)cc(Cl)cc1CNc1nc2ccccc2[nH]1 do in these assays?
LAP4 TOR yeast: 98; RPL19A-GFP yeast: 104; AGP1-GFP MLPCN: 103; VLA-4 inh: 14; MEP2-GFP yeast: 102; CIT2 TOR yeast: 101
